Phagocytosis inh – macrophage phagocytosis inhibition | J774A.1 macrophage IgG-bead phagocytosis, imaging | inhibition, % at 5 µM | 0.07% of 110,000 active;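 active means inhibition above the mean of the plate negative controls plus 5 SD, cut at about 13% in these data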;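 further: phagocytic index as fraction of beads internalized from green versus red external bead signal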
GALR2 ag – GALR2 (human) receptor agonism | O43603 | GALR2-expressing cells, agonist activation read-out | activation, % (no concentration beside the values) | 0.48% of 140,000 active; in the data active means activation above about 5%, passing the limit was not always enough
Target sequence (O43603 whole entry, looked up): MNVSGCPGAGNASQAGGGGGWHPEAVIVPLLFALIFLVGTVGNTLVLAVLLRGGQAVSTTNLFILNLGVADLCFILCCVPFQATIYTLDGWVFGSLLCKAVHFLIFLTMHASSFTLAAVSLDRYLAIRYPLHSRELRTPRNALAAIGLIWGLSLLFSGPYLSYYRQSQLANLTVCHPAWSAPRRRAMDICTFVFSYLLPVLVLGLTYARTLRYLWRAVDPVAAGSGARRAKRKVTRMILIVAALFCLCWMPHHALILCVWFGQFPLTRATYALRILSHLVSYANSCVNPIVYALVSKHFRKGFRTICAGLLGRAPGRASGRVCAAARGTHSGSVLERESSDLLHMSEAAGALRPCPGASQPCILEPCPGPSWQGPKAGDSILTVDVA
GALR2 antag – GALR2 (human) receptor antagonism; GALR2-expressing cells, antagonist mode; AID 828; O43603; inhibition, % at 4 µM; 0.39% of 140,000 active; in the data active means inhibition above about 27%;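 further: cells stimulated with galanin 1-16 at roughly its EC80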
S1P2 blocker – S1P2 (human) receptor antagonism; AID 736; O95136; inhibition, % at 5 µM; 0.21% of 97,000 active; cell-based S1P2 antagonist assay, inhibition at 5 uM; in the data active means inhibition above about 45%;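 further: CRE beta-lactamase reporter cells expressing human S1P2 stimulated with S1P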
Target sequence (O95136 whole entry, looked up): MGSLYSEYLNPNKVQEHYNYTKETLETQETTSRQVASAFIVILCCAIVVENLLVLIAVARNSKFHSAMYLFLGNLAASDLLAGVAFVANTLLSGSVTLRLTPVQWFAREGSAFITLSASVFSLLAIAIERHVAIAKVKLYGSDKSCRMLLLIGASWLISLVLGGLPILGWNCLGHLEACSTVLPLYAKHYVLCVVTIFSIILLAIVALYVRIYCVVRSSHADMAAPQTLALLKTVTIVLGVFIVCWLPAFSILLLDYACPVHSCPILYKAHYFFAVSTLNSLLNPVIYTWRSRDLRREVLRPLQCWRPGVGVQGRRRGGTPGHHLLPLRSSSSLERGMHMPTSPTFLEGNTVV
Candida biofilm – kills Candida albicans biofilms; AID 834; inhibition, % at 6 µM; C. albicans biofilm + clotrimazole, Alamar Blue; 0.14% of 85,000 active;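 active means inhibition above 20%; inactive means inhibition below 20%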;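 further: preformed 24 hr biofilms exposed to compound for 48 hr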
S1P2 ag – S1P2 (human) receptor agonism; AID 729; S1P2-expressing cell line, agonist reporter read-out; activation, % at 4.5 µM; 0.46% of 97,000 active; in the data active means activation above about 16%
Of the large screens only hits and unclear results are named; the others gave an inactive call; [ ] = remark or other dose. An excerpt weighted towards active compounds, which were near 1.3% of everything screened.

O=C(CCl)N(c1ccccc1)C1CCS(=O)(=O)C1 (stereo not drawn)	none (no result: S1P2 blocker, Candida biofilm, S1P2 ag)
CCOc1ccccc1-c1n[nH]c(=S)o1	none
COCCNC(=O)CN1CCN(C(c2ccccc2)c2ccccc2)CC1	S1P2 ag 55
O=C(CSc1ncnc2ccccc12)NCCCO	none
Cc1ccc(-c2nc(CSCC(=O)NCCN3CCN(Cc4ccccc4)CC3)c(C)o2)cc1	S1P2 blocker 47.1
CSc1cc(-c2ccccc2)n(Cc2c(Cl)cccc2Cl)c(=O)c1C#N	none
COc1cc(-c2nnc(COC(=O)c3cc(C)nc4ccc(C)cc34)o2)cc(OC)c1OC	S1P2 ag 27.4
CSc1ccccc1N=CC1=C(O)CC(C)(C)CC1=O	GALR2 antag 35.6 (no result: Phagocytosis inh, Candida biofilm)
Clc1cccc(Cl)c1Cn1cnc2c(N3CCCCCC3)ncnc21	none
CCCn1nnc(NC(=O)Cc2ccc(Cl)cc2)n1	none (no result: Phagocytosis inh, Candida biofilm)
O=C(Nc1ccc(N2CCN(C(=O)c3ccco3)CC2)c(Cl)c1)c1cc2ccccc2o1	S1P2 blocker 65.2
COc1cccc(/C=N/Nc2snc(SC)c2C#N)c1	none (no result: Phagocytosis inh)
CS(=O)(=O)N(CC(=O)N/N=C/c1ccc(OCC(=O)N2CCOCC2)cc1)c1ccccc1Cl	none (no result: S1P2 blocker, Candida biofilm, S1P2 ag)
COc1ccc(CNC(=O)c2c(N)n(CCCN3CCOCC3)c3nc4ccccc4nc23)cc1	GALR2 ag 32, S1P2 ag 39
CN(C)CCCCNCCCNC(=O)/C=N\O	Phagocytosis inh 54[artifact]
CCc1nc(C#N)c(N2CCOCC2)o1	none (no result: S1P2 blocker, Candida biofilm, S1P2 ag)
Cc1cc(SCC(=O)c2cc3ccccc3o2)nc2ccccc12	none (no result: Phagocytosis inh)
Cc1ccccc1C(=O)O/N=C/c1c(N2CCOCC2)n(C)c2ccccc12	Phagocytosis inh 22.9[artifact] (no result: Candida biofilm)
N=c1sccn1CC(=O)Nc1ccccc1Oc1ccccc1	none
COc1ccc(N=C2S/C(=C\c3ccc(N4CCOCC4)o3)C(=O)N2CCc2c[nH]c3ccccc23)cc1	S1P2 blocker 48 (no result: Phagocytosis inh, Candida biofilm)
O=C(CCNC(=O)c1ccc(Br)o1)NCc1ccc(Cl)cc1	none
CCC(Sc1nc2cc(OC)c(OC)cc2c(=O)n1Cc1ccco1)C(=O)NCCOC (stereo not drawn)	S1P2 ag 17.8
CCN(CC)c1ccc2c(C)c(-c3ccc(N)cc3)c(=O)oc2c1	none (no result: S1P2 blocker, S1P2 ag)
CCCCNc1cc(C)nc(NCc2ccccc2)n1	S1P2 blocker 57
CCOCCCn1c(SCC(=O)/C(C#N)=C(\C)N)nc2ccccc2c1=O	none (no result: Phagocytosis inh, S1P2 blocker, Candida biofilm, S1P2 ag)
CCOC(=O)N1CCN(c2cc(=O)n(-c3ccc(OC)cc3)c(=O)[nH]2)CC1	none (no result: S1P2 blocker, S1P2 ag)
CCCn1c(CN(Cc2ccccc2)Cc2ccccc2)nc2c1c(=O)n(C)c(=O)n2C	Candida biofilm 25 (no result: S1P2 blocker, S1P2 ag)
Cc1ccc2nc(/C(C#N)=C\c3ccc([N+](=O)[O-])o3)[nH]c2c1	Phagocytosis inh 33[fluoresces] (no result: Candida biofilm)
COc1ccc(Cn2c(-c3ccc(C)cc3)nc3c(c(=O)c4ccccc4n3C)c2=O)cc1	GALR2 ag 5.1 (no result: S1P2 blocker, Candida biofilm, S1P2 ag)
COC(=O)c1cc2c(ccn2-c2ccc(F)cc2)n1C(C)C	none (no result: Phagocytosis inh)
NC(=O)c1nn(-c2ccccc2)nc1NC(=O)Cn1nnc(-c2ccccc2)n1	GALR2 ag 5.2 (no result: S1P2 blocker, Candida biofilm, S1P2 ag)
O=C(CSC1=NCCS1)Nc1ccnc2ccccc12	GALR2 antag 35 (no result: S1P2 blocker, S1P2 ag)
Cn1c(SC2=CS(=O)(=O)c3ccccc32)nc2ccccc21	S1P2 blocker 61.9 (no result: Phagocytosis inh)
O=C(NC(=O)c1cccc(OC(F)(F)C(F)F)c1)OC1CCS(=O)(=O)C1 (stereo not drawn)	GALR2 ag 5.7 (no result: S1P2 blocker, S1P2 ag)
CC(=O)Oc1cc2oc(=O)cc(C)c2cc1OC(C)=O	GALR2 ag 6.0
O=[N+]([O-])c1cccc(-c2nc(-c3ccncc3)no2)c1	S1P2 ag 36 (no result: Phagocytosis inh, Candida biofilm)
CCCN1CCC(NC(=O)Nc2ccc(OC)c(OC)c2)CC1	S1P2 ag 35.0
O=C1NC2=C(CCc3ccccc32)C(c2ccccc2)N1 (stereo not drawn)	none (no result: S1P2 blocker, Candida biofilm, S1P2 ag)
COc1ccccc1OCC(=O)OC/C(O)=C(\C#N)c1nc2ccccc2[nH]1	none (no result: S1P2 blocker, Candida biofilm, S1P2 ag)
CCCCn1c(NC(=O)CC)c(C#N)c2nc3ccccc3nc21	none
CCc1ccc(N2C(=O)CC(N3CCC(C(=O)OC)CC3)C2=O)cc1 (stereo not drawn)	S1P2 ag 27.2
CC1CC(C)CN(S(=O)(=O)c2ccc(F)c(C(=O)Nc3ccc(Cl)cc3F)c2)C1 (stereo not drawn)	Candida biofilm 46.2
O=C(c1cc2ccccc2o1)N1CCN(c2ccccc2Cl)CC1	none
CCOC(=O)c1c(C)[nH]c(C(=O)OC/C(O)=C(\C#N)c2nc3ccccc3[nH]2)c1C	S1P2 ag 16.2
C/C(N)=C(/C#N)C(=O)CSc1nc2ccccc2c(=O)n1CCCOC(C)C	GALR2 ag 5.6 (no result: Phagocytosis inh, S1P2 blocker, Candida biofilm, S1P2 ag)
Cc1cc(SCC#N)n2nc(C)c(-c3ccc(Cl)cc3)c2n1	S1P2 ag 39
CC(C)CO/C(=N/S(=O)(=O)c1ccccc1)c1ccccc1	Candida biofilm 73
Cc1cccc2cc(CN(CCc3ccccc3)C(=O)N3CCOCC3)c3nnnn3c12	none
Cc1cccc(N(CC(=O)Nc2ccc(F)cc2)S(C)(=O)=O)c1	Candida biofilm 55
Cc1sc2nc(SCc3nc4ccccc4[nH]3)n(Cc3ccco3)c(=O)c2c1C	S1P2 ag 17
COc1ccc(CC(C)N2CCN(c3ccccc3)CC2)cc1OC (stereo not drawn)	none (no result: Phagocytosis inh)
N#CCN1CCN(CC(=O)Nc2cccc3ccccc23)CC1	S1P2 ag 760 (no result: Phagocytosis inh)
C/C(=N\NC(=O)c1ccc(Cl)c(Cl)c1)c1cccc(NC(=O)C(C)C)c1	none (no result: Candida biofilm)
CCCP(=O)(CCC)CCP(=O)(c1ccccc1)c1ccccc1	none (no result: S1P2 blocker, Candida biofilm, S1P2 ag)
CCCN1CCC(NC(=O)Nc2ccccc2C(=O)OC)CC1	none
CCN(CC)c1ncn(Cc2c(Cl)cccc2Cl)c2ncnc1-2	S1P2 ag 18 (no result: Phagocytosis inh)
N#Cc1c(N)n(C2CCCCC2)c2nc3ccccc3nc12	GALR2 ag 17, S1P2 ag 22
CCCN1C(=O)c2ccc(C(=O)NC3=NCCS3)cc2C1=O	none
Nc1nc(CN2CCN(c3ccccc3F)CC2)nc(Nc2ccc3c(c2)OCCO3)n1	none (no result: Phagocytosis inh)
CCCN1C(=O)/C(=C/c2ccc(C)o2)SC1=Nc1ccc(OC)cc1	none (no result: Phagocytosis inh, Candida biofilm)
CCc1c(C)c2ccc(OCC(N)=O)cc2oc1=O	none
Cc1cc(C)cc(Oc2nc(C(F)(F)F)nc3ccccc23)c1	S1P2 ag 18 (no result: Candida biofilm)
CCN(CC)c1ncnc2c1ncn2Cc1c(Cl)cccc1Cl	S1P2 ag 19 (no result: Phagocytosis inh)
Cc1nc(SCc2nc3ccccc3[nH]2)c2oc3ccccc3c2n1	S1P2 ag 23 (no result: Phagocytosis inh)
Cc1cccc2sc(NC(=O)CSCc3ccccc3)nc12	Candida biofilm 50
C=CCNS(=O)(=O)c1nc(C)c(Cl)c(C)c1C#N	Phagocytosis inh 27.3 (no result: S1P2 blocker, S1P2 ag)
Cc1cc(NC(=O)CSc2nc(CC(C)(C)C)nc3c2c(=O)n(C)c(=O)n3C)no1	none
O=C(Nc1ccc2c(c1)OCO2)c1cnn2cccnc12	GALR2 ag 374
CCOC(=O)C1CCCCN1Cc1ccc(C(F)(F)F)cc1 (stereo not drawn)	none
CN1C2C=C(N(CCc3c[nH]c4ccccc34)C(=O)c3ccc(Cl)cc3)CC1CC2 (stereo not drawn)	none (no result: Phagocytosis inh, Candida biofilm)
COc1ccc(OC)c(-n2c(-c3ccccc3)n[nH]c2=S)c1	none
CCOC(=O)C1=C(O)/C(=C/c2cc(OC)c(OC)c(OC)c2)SC1=Nc1ccc(OC)cc1	S1P2 ag 37 (no result: Phagocytosis inh, Candida biofilm)
